According to PubChem BioAssay (NCI):
Compounds without any hit were thinned out: in the full panel of roughly 83,000, 20% have a hit.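 Percent growth is the endpoint: 0 to 100 indicates growth inhibition (40 means 60% inhibition), 0 means no net growth, and negative values indicate cell death.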 Values without a mark were called inactive. Active and inactive are the calls of the source. The calls were made as follows: active = growth percent below 10; inactive = the rest.

Columns and labels:
Assay in all cases: NCI-60 one-dose screen, 48 h (100 = growth as untreated, 0 = no growth, -100 = all killed)
Settings in all cases: 10 µM
HT29 colon = tested on: HT29 colon
SNB-75 CNS = tested on: SNB-75 CNS
SNB-19 CNS = tested on: SNB-19 CNS
U251 CNS = tested on: U251 CNS
PC-3 prostate = tested on: PC-3 prostate
SK-MEL-5 melanoma = tested on: SK-MEL-5 melanoma
UACC-62 melanoma = tested on: UACC-62 melanoma
LOX IMVI melanoma = tested on: LOX IMVI melanoma
SK-MEL-28 melanoma = tested on: SK-MEL-28 melanoma
SK-MEL-2 melanoma = tested on: SK-MEL-2 melanoma
EKVX NSCLC = tested on: EKVX NSCLC
SN12C renal = tested on: SN12C renal
UO-31 renal = tested on: UO-31 renal
TK-10 renal = tested on: TK-10 renal
ACHN renal = tested on: ACHN renal
A498 renal = tested on: A498 renal
CCRF-CEM leukemia = tested on: CCRF-CEM leukemia
MOLT-4 leukemia = tested on: MOLT-4 leukemia
SR leukemia = tested on: SR leukemia
CAKI-1 renal = tested on: CAKI-1 renal

Row | SMILES | growth (HT29 colon) | growth (SNB-75 CNS) | growth (SNB-19 CNS) | growth (U251 CNS) | growth (PC-3 prostate) | growth (SK-MEL-5 melanoma) | growth (UACC-62 melanoma) | growth (LOX IMVI melanoma) | growth (SK-MEL-28 melanoma) | growth (SK-MEL-2 melanoma) | growth (EKVX NSCLC) | growth (SN12C renal) [%] | growth (UO-31 renal) | growth (TK-10 renal) | growth (ACHN renal) | growth (A498 renal) | growth (CCRF-CEM leukemia) | growth (MOLT-4 leukemia) | growth (SR leukemia) | growth (CAKI-1 renal) [%]
1 | CC12O[C@H](C[C@@H](OC(=O)c3ccccc3)[C@H]1O)n1c3ccccc3c3c4c(c5c6ccccc6n2c5c31)C(=O)NC4=O | 78.5% | 45.7% | 101% | 77.1% | 42.5% | 48.6% | 55% | 72.7% | 90.4% | 54.2% | 36.4% | 33 | -13.9% (active) | 7.3% (active) | 39.4% | -25.6% (active) | 64% | 64.3% | 50.3% | 
2 | CN1CCC(CNc2cc(C3(C(=O)Nc4cc(C(=O)Nc5ccc(Cl)c(C(F)(F)F)c5)ccc4F)CC3)ncn2)CC1 | -26.6% (active) | 23.1% | -34.1% (active) | -37.5% (active) | -23% (active) | -95.4% (active) | 32.9% | -74.2% (active) | -54.7% (active) | -57.2% (active) | 46.7% | 78.8 | 7.95% (active) | 84.5% | 20.1% | 96% | -23.9% (active) | -37.5% (active) | -26.7% (active) | 
3 | Nc1nc(N)c2c(ccc3nccc32)[nH]1 | 27% | 79.2% | 62.4% | 36% | 7.39% (active) | 41.2% | 47.2% | 23% | 83.4% | 57.6% | 51.6% | 94 | 39.3% | 92.1% | 42.7% | 79.4% | 27.9% | 33.9% | 28.5% | 
4 | CN(C)CCCn1c(=O)c2ccccc2c2cnc3[nH]ccc3c21 | -9.52% (active) | 26.5% | 13.6% | 8.32% (active) | -9.22% (active) | 10.3% | -20.2% (active) | 1.3% (active) | 21.1% | -8.38% (active) | 10.5% | 10.2 | 0.877% (active) | 8.77% (active) | -1.65% (active) |  | 18.6% | -5.39% (active) | -35% (active) | 22.5
5 | CCN1Cc2c(/C=C/c3ccccc3)nc3ccc(OC)cc3c2N(c2cccc(Cl)c2)C1 | 64.2% | 63.6% | 93.3% | 76% | 20.2% | 20.6% | 52.3% | 73% | 95.9% | 77.5% | 66.9% | 60.6 | 63.8% | 101% | 98% | 85.5% | 58.6% | 55.4% | 11.7% | 
6 | Cc1cc(N(CCCNc2ccnc3cc(Cl)ccc23)Cc2ccc3c(c2)OCO3)nc(N2CCCCC2)n1 | -49.9% (active) | -26.5% (active) | 14.9% | -55% (active) | -34.6% (active) | -95.3% (active) | -54.7% (active) | -89% (active) | -81.9% (active) | -67.5% (active) | 2.19% (active) | 23.4 | -61.9% (active) | -35.3% (active) | -37.7% (active) | -18.8% (active) | -5.28% (active) | -27.1% (active) | -41.7% (active) | 
7 | CC(C)(C)c1ccc(N2CSC(=S)N(c3ccc(C(C)(C)C)cc3)C2)cc1 | 105% | 76.1% | 95.4% | 100% | 73.8% | 96.3% | 94.9% | 101% | 105% | 101% | 84.1% | 99.6 | 79.4% | 111% | 89% | 107% | 88.5% | 100% | 112% | 
8 | N#CCCN(NC(=O)OCc1ccccc1)C(=O)OCc1ccccc1 | 106% | 81.4% | 108% | 102% | 93.4% | 108% | 101% | 94.3% | 119% | 106% | 91.8% | 106 | 80.7% | 120% | 102% |  |  | 97.1% | 107% | 88.4
9 | Cc1ccc(NC(=O)Nc2c(Cl)cccc2Cl)cn1 | 130% | 92.1% | 102% | 89.8% | 83.8% | 87.1% | 78.7% | 101% | 130% | 91.4% | 58.8% | 105 | 72.1% | 128% | 95.5% | 106% | 69.5% | 86.9% | 59.1% | 
10 | Cc1cccc(NC2=C(C#N)C(=O)NC3(CCCC3)S2)c1 | 103% | 90.7% | 94.2% | 97.4% | 105% | 95.7% | 98.7% | 96.5% | 105% | 98.2% | 106% | 97.3 | 93.8% | 107% | 98.2% | 96.9% | 90.2% | 98.4% | 94.9% | 
11 | O=C(Nc1nc2ccccc2s1)Nc1ccc([N+](=O)[O-])cc1Cl | 55.8% | 16.8% | 111% | 32.6% | 52% | 98.5% | 67.1% | 12.7% | 68.5% | 111% | 90.4% | 78.8 | 26.8% | 57% | 88% | 106% | 57.7% | 91.1% | 48.3% | 
12 | N#CC1=C(Nc2ccccc2Cl)SC(c2ccccc2O)NC1=O (configuration not stated) | 112% | 103% | 111% | 104% | 96.7% | 103% | 103% | 97.5% | 109% | 114% | 108% | 102 | 84.5% | 134% | 97.7% | 95.2% | 99.9% | 104% | 123% | 
